CYP2C19 activ: increases human CYP2C19 enzyme activity; 96,000 tested, under 10 active; recombinant CYP2C19, luciferin-H EGE luminescence; active compounds read high; 0 = fully inhibited enzyme, 1 = untreated enzyme; activation factor at 5 µM; P33261;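 active = activation factor of at least 2 at 5 µM in the primary screen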;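 note: 0 = wells with 2.5 mM tranylcypromine and 1 = vehicle-only wells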
CYP2C19 inh: human CYP2C19 inhibition | CYP2C19 Supersomes, luciferin-H EGE luminescence, 30 min | AID 778 | P33261 | 96,000 tested, 21% active | inhibition, % at 5 µM;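 active = CYP2C19 inhibition above a set limit at 5 µM in the primary screen, cut at about 50% in these data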;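 note: plate controls were negative control wells for no effect and 2.5 mM tranylcypromine positive control for full effect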
Cav3 T inh: blocks human Cav3.2 T-type calcium channel; B-score at 10 µM; 100,000 tested, 4% active; AID 449739; O95180; Cav3.2-expressing cells, Fluo-4 calcium fluorescence FDSS; active compounds read low;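 active = single-dose well whose peak fluorescence ratio is a statistical outlier from its plate by either plate-standardised score or position-corrected B-score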
CYP2C9 inh: human CYP2C9 inhibition | CYP2C9 Supersomes, luciferin-H conversion, luminescence | 96,000 tested, 20% active | AID 777 | P11712 | inhibition, % at 5 µM;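 active = blocking of liver enzyme CYP2C9 beyond about 50% at 5 µM, limit read from the data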
CYP2C9 act: CYP2C9 (human) activation; recombinant CYP2C9, luciferin-H conversion, luminescence; active compounds read high; factor 1 = untreated enzyme, 0 = blocked; activation factor at 5 µM; 96,000 tested, 1.4% active;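 active = activation factor of 2 or more for CYP2C9 at a 5 µM dose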;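 note: 0 = sulfaphenazole-blocked wells and 1 = vehicle-only wells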
The depositor's hits bear a star. An excerpt weighted towards active compounds, which were near 27% of everything screened.

For CCc1cccc(NC(=O)c2ccc(Br)o2)c1 the results were CYP2C19 activ 0.3, CYP2C19 inh 70*, Cav3 T inh -2.5, CYP2C9 inh 18 and CYP2C9 act 0.8.
Screening CCCCN(CCCC)S(=O)(=O)c1ccc2[nH]c(=O)[nH]c2c1 returned CYP2C19 activ 0.9, CYP2C19 inh 13, Cav3 T inh 0.032, CYP2C9 inh 48 and CYP2C9 act 0.5.
CCn1c2ccc(OC)cc2c2nc3ccccc3nc21 was read as Cav3 T inh -0.82.
For CCOC(=O)C1=C(O)/C(=C\c2cccc(OC)c2)N=C1C the results were CYP2C19 activ 0.3, CYP2C19 inh 65*, Cav3 T inh 1.1, CYP2C9 inh 28 and CYP2C9 act 0.7.
Screening CCc1ccc(OCC(=O)N/N=C2\CC(=O)c3ccccc32)cc1 returned CYP2C19 activ 0.2, CYP2C19 inh 82*, Cav3 T inh -1.7, CYP2C9 inh 44 and CYP2C9 act 0.6.
CC(NC(=O)C(CC(=O)OC(C)(C)C)NC(=O)OC(C)(C)C)C(N)=O (stereo unspecified) was read as CYP2C19 activ 1, CYP2C19 inh 4, Cav3 T inh -0.14, CYP2C9 inh 8 and CYP2C9 act 0.9.
OC1CCN(Cc2cccc(Oc3ccccc3)c2)CC1 was read as CYP2C19 activ 0.9, CYP2C19 inh 11, Cav3 T inh 1, CYP2C9 inh 2 and CYP2C9 act 1.
For CCOc1ccc(S(=O)(=O)N(CC(=O)N2CCc3ccccc32)Cc2ccco2)cc1 the results were CYP2C19 activ 0.1, CYP2C19 inh 92*, Cav3 T inh -0.93, CYP2C9 inh 52* and CYP2C9 act 0.5.
CCCCOc1ccccc1C1NC(=O)NC(C)=C1C(=O)OCc1ccco1 (stereo unspecified) was read as CYP2C19 activ 0.4, CYP2C19 inh 61*, Cav3 T inh -0.89, CYP2C9 inh 73* and CYP2C9 act 0.3.
Screening CCOC(=O)N1CCN(C(=O)CSCC(=O)Nc2nc(-c3ccc(OC)cc3)cs2)CC1 returned CYP2C19 activ 0.2, CYP2C19 inh 84*, Cav3 T inh -2.4, CYP2C9 inh 83* and CYP2C9 act 0.2.
Screening CCn1c(SCC(=O)c2ccc(C)cc2)nnc1-c1ccncc1 returned CYP2C19 activ 0.7, CYP2C19 inh 34, Cav3 T inh 0.81, CYP2C9 inh -1 and CYP2C9 act 1.
For CC(C)c1noc2ncc(C(=O)c3cc(Cl)cc(Cl)c3O)cc12 the results were CYP2C19 activ 0.2, CYP2C19 inh 81*, Cav3 T inh -6.5*, CYP2C9 inh 100* and CYP2C9 act 0.
Screening O=C(NCC1(c2ccccc2)CCCC1)C(=O)N1CCOCC1 returned Cav3 T inh 0.0095.
For Cc1cc(C)n(-c2ncc(-c3ccccc3)nn2)n1 the results were CYP2C19 activ 0.9, CYP2C19 inh 12, Cav3 T inh 2, CYP2C9 inh -15 and CYP2C9 act 1.2.
`Cc1ccccc1NC(=O)C1CC(=O)N(c2ccc3c4c(cccc24)CC3)C1` (stereo unspecified) gave CYP2C19 activ 0.9, CYP2C19 inh 10, Cav3 T inh -0.47, CYP2C9 inh 55* and CYP2C9 act 0.4.
`C=CCn1c(CCCNC(=O)CCC)nc2ccccc21` gave Cav3 T inh 0.54.
COc1ccc(C(=O)N2CCN(c3nnnn3-c3ccccc3)CC2)cc1OC was read as CYP2C19 activ 1, CYP2C19 inh 0, Cav3 T inh 1.3, CYP2C9 inh 2 and CYP2C9 act 1.
`O=C(Nc1ccc2c(c1)C(=O)N(CC1CCCO1)C2=O)c1ccc(Cl)c(Cl)c1` (stereo unspecified) gave CYP2C19 activ 1.3, CYP2C19 inh -27, CYP2C9 inh 26 and CYP2C9 act 0.7.
Screening O=C(O)c1cc2sccc2s1 returned CYP2C19 activ 0.9, CYP2C19 inh 6, Cav3 T inh 0.18, CYP2C9 inh 8 and CYP2C9 act 0.9.
Screening COCCNC(=O)CN(c1cc(C(F)(F)F)ccc1Cl)S(C)(=O)=O returned CYP2C19 activ 0.4, CYP2C19 inh 58*, Cav3 T inh 0.94, CYP2C9 inh -18 and CYP2C9 act 1.2.
Cc1cc2c(c(=O)o1)C(C(C)C)C(C#N)=C(N)O2 (stereo unspecified) was read as CYP2C19 activ 0.4, CYP2C19 inh 57*, Cav3 T inh 0.0058, CYP2C9 inh 0 and CYP2C9 act 1.
Screening Cc1ccc(Cn2c(CCNc3nc(-c4ccc(Cl)c([N+](=O)[O-])c4)cs3)nc3cc(C(=O)NCCCO)ccc32)cc1 returned Cav3 T inh 0.02.
For COc1ccc(S(=O)(=O)NCCc2ccccc2)cc1 the results were CYP2C19 activ 0, CYP2C19 inh 95*, Cav3 T inh -0.57, CYP2C9 inh 22 and CYP2C9 act 0.8.
For O=C(C1CCCN(Cc2ccccc2Br)C1)N1CCCCC1 (stereo unspecified) the results were CYP2C19 activ 0.9, CYP2C19 inh 7, Cav3 T inh 0.44, CYP2C9 inh 28 and CYP2C9 act 0.7.
`CCCCCn1c(SCc2cccc(C)c2)nc2c1c(=O)[nH]c(=O)n2C` gave Cav3 T inh -1.
CCOC(=O)c1cc(NC(=O)N2CCCc3ccccc32)c(C)nc1C was read as CYP2C19 activ 0.7, CYP2C19 inh 34, Cav3 T inh -0.35, CYP2C9 inh 49 and CYP2C9 act 0.5.
`C=CCn1c(N)c(C(=O)NCCC2=CCCCC2)sc1=S` gave CYP2C19 activ 1, CYP2C19 inh 5, Cav3 T inh -0.16, CYP2C9 inh 22 and CYP2C9 act 0.8.
Screening COC(=O)c1sccc1NC(=O)CSc1ccccc1NS(=O)(=O)c1ccc(Cl)cc1 returned CYP2C19 activ 0.4, CYP2C19 inh 59*, Cav3 T inh -6*, CYP2C9 inh 84* and CYP2C9 act 0.2.
Cc1ccc(C(=O)OCCN2CCN(c3ncc(C(F)(F)F)cc3Cl)CC2)cc1 was read as CYP2C19 activ 0.8, CYP2C19 inh 18, Cav3 T inh -0.41, CYP2C9 inh 26 and CYP2C9 act 0.7.
Screening CC(C)c1ccc(NC2(C#N)C(=O)Nc3ccccc32)cc1 (stereo unspecified) returned CYP2C19 activ 0.7, CYP2C19 inh 34, CYP2C9 inh -75 and CYP2C9 act 1.7.
For CCC(=O)N1CCN(c2ccccc2NC(=O)c2cccc(C)c2)CC1 the results were CYP2C19 activ 0.2, CYP2C19 inh 77*, Cav3 T inh 0.89, CYP2C9 inh 71* and CYP2C9 act 0.3.
For COc1ccc(S(=O)(=O)NCCc2ccc(F)cc2)cc1 the results were CYP2C19 activ 0, CYP2C19 inh 100*, Cav3 T inh -1.9, CYP2C9 inh 38 and CYP2C9 act 0.6.
For C=CCN1CN(S(=O)(=O)c2cccs2)c2nc3ccccc3nc21 the results were CYP2C19 activ 0.4, CYP2C19 inh 63*, Cav3 T inh 0.75, CYP2C9 inh 17 and CYP2C9 act 0.8.
For CSc1ccccc1NC(=O)CSc1nnnn1-c1ccccc1SC the results were CYP2C19 activ 0.7, CYP2C19 inh 30, Cav3 T inh -1.8, CYP2C9 inh -209 and CYP2C9 act 3.1*.
For Oc1ccc(CN2CCc3ccccc3C2)c2cccnc12 the results were CYP2C19 activ 1, CYP2C19 inh 0, Cav3 T inh -1.2, CYP2C9 inh -30 and CYP2C9 act 1.3.

Source: PubChem (several laboratories)
